Activity calls are given as the source filed them. The calls were made as follows: active = hit-call score of the fitted dose curve at least 0.9, where 1 is the maximum; inactive = score below 0.9.
Key:
[1] = read-out: Tumor necrosis factor receptor superfamily member 6 (Homo sapiens) (UniProt P25445); assay: LTEA_HepaRG_FAS: Life Technologies and Expression Analysis (LTEA) Assay for Fas cell surface death receptor (FAS) using HepaRG (AID 2283447); conditions: mRNA level, 48 h; actives raise or lower the signal
In short: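 Differentiated HepaRG cells in serum-free induction medium were exposed 48 h to 8 half-log concentrations up to 100 uM in 0.5% DMSO, in duplicate. FAS mRNA was measured by qRT-PCR normalised to ACTB, GAPDH and POLR2A; bidirectional fit versus DMSO.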

[2] = read-out: Cyclin D2 (CCND2), CCND2 (gene 894); assay: LTEA_HepaRG_CCND2: Life Technologies and Expression Analysis (LTEA) Assay for Cyclin D2 (CCND2) using HepaRG (AID 2283449); conditions: mRNA level, 48 h; actives raise or lower the signal;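 also: CCND2 transcript measured by TaqMan qRT-PCR and normalised to three housekeeping genes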
In short: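 Chemicals in 0.5% DMSO, eight half-log concentrations from 100 uM top, were applied in duplicate for 48 h to human HepaRG cells in serum-free induction medium. CCND2 mRNA by TaqMan qRT-PCR, normalised to ACTB/GAPDH/POLR2A; bidirectional fit versus DMSO.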

[3] = read-out: Cyclin Dependent Kinase Inhibitor 1A (CDKN1A), CDKN1A (gene 1026); assay: LTEA_HepaRG_CDKN1A: Life Technologies and Expression Analysis (LTEA) Assay for Cyclin Dependent Kinase Inhibitor 1A (CDKN1A) using HepaRG (AID 2283450); conditions: mRNA level, 48 h; actives raise or lower the signal
In short: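 Read-out is CDKN1A mRNA by TaqMan qRT-PCR, normalized to three housekeeping genes and fitted in both directions against the DMSO baseline. Human HepaRG cells were treated 48 h with test chemicals up to 100 uM in half-log steps, 0.5% DMSO.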

[4] = read-out: Cyclin D1 (CCND1), CCND1 (gene 595); assay: LTEA_HepaRG_CCND1: Life Technologies and Expression Analysis (LTEA) Assay for Cyclin D1 (CCND1) using HepaRG (AID 2283451); conditions: mRNA level, 48 h; actives raise or lower the signal;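 as to AC50: TaqMan qRT-PCR transcript level normalised to ACTB GAPDH and POLR2A housekeeping genes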
In short: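 HepaRG plated 48 h, medium switched to serum-free induction medium, chemicals added in duplicate (top 100 uM, half-log steps, 0.5% DMSO) for 48 h, cells lysed, RNA measured by TaqMan qRT-PCR.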

[5] = read-out: catalase (CAT), CAT (gene 847); assay: LTEA_HepaRG_CAT: Life Technologies and Expression Analysis (LTEA) Assay for catalase (CAT) using HepaRG (AID 2283452); conditions: mRNA level, 48 h; actives raise or lower the signal;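 as to AC50: TaqMan qRT-PCR signal normalized to ACTB GAPDH and POLR2A housekeeping genes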
In short: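 HepaRG cells in serum-free induction medium, 0.5% DMSO vehicle, exposed 48 h in duplicate over 8 half-log concentrations from 100 uM. CAT mRNA measured by qRT-PCR, normalized to ACTB, GAPDH, POLR2A; bidirectional fit versus DMSO.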

[6] = read-out: flavin-containing dimethylaniline monooxygenases 3 (FMO3), FMO3 (gene 2328); assay: LTEA_HepaRG_FMO3: Life Technologies and Expression Analysis (LTEA) Assay for flavin-containing dimethylaniline monooxygenases 3 (FMO3) using HepaRG (AID 2283453); conditions: mRNA level, 48 h; actives raise or lower the signal
In short: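 Differentiated HepaRG cells in serum-free induction medium, exposed 48 h in duplicate to 8 half-log concentrations up to 100 uM in 0.5% DMSO. FMO3 mRNA by qRT-PCR, normalized to ACTB, GAPDH, POLR2A; bidirectional fit vs DMSO.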

[7] = read-out: CFLAR gene, CFLAR (gene 8837); assay: LTEA_HepaRG_CFLAR: Life Technologies and Expression Analysis (LTEA) Assay for CFLAR gene using HepaRG (AID 2283455); conditions: mRNA level, 48 h; actives raise or lower the signal
In short: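 Differentiated HepaRG cells in serum-free induction medium were exposed 48 h in duplicate to eight half-log concentrations up to 100 uM in 0.5% DMSO; mRNA measured by TaqMan qRT-PCR, normalized to ACTB, GAPDH, POLR2A; bidirectional fitting versus DMSO.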

[8] = read-out: Forkhead box O1 (FOXO1), FOXO1 (gene 2308); assay: LTEA_HepaRG_FOXO1: Life Technologies and Expression Analysis (LTEA) Assay for Forkhead box O1 (FOXO1) using HepaRG (AID 2283456); conditions: mRNA level, 48 h; actives raise or lower the signal
In short: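 Differentiated HepaRG cells, in serum-free induction medium with 0.5% DMSO, exposed 48 h in duplicate to 8-point half-log series from 100 uM. FOXO1 mRNA measured by TaqMan qRT-PCR, normalized to ACTB, GAPDH, POLR2A; bidirectional fit versus DMSO.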

[9] = read-out: growth arrest and DNA damage 45 (GADD45A), GADD45A (gene 1647); assay: LTEA_HepaRG_GADD45A: Life Technologies and Expression Analysis (LTEA) Assay for growth arrest and DNA damage 45 (GADD45A) using HepaRG (AID 2283458); conditions: mRNA level, 48 h; actives raise or lower the signal
In short: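 Cells plated and cultured 48 h, switched to serum-free induction medium, then dosed for 48 h (100 uM top, half-log dilutions, 0.5% DMSO). RNA was isolated and transcript measured by Fluidigm qRT-PCR.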

[10] = read-out: Forkhead box O3 (FOXO3), FOXO3 (gene 2309); assay: LTEA_HepaRG_FOXO3: Life Technologies and Expression Analysis (LTEA) Assay for Forkhead box O3 (FOXO3) using HepaRG (AID 2283459); conditions: mRNA level, 48 h; actives raise or lower the signal
In short: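 Differentiated human HepaRG cells, 48 h post-plating, exposed in duplicate for 48 h in serum-free induction medium; 8-point half-log series from 100 uM in 0.5% DMSO. FOXO3 mRNA by TaqMan qRT-PCR, normalized to ACTB/GAPDH/POLR2A; bidirectional fit versus DMSO.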

[11] = read-out: ABC Transporter (ABCB1), ABCB1 (gene 5243); assay: LTEA_HepaRG_ABCB1: Life Technologies and Expression Analysis (LTEA) Assay for ABC Transporter (ABCB1) using HepaRG (AID 2283460); conditions: mRNA level, 48 h; actives raise or lower the signal
In short: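 HepaRG cells exposed in duplicate for 48 h in serum-free induction medium to eight half-log concentrations up to 100 uM in 0.5% DMSO. ABCB1 mRNA quantified by qRT-PCR, normalised to ACTB, GAPDH and POLR2A; fitted bidirectionally versus DMSO.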

[12] = read-out: growth arrest and DNA damage 45 (GADD45B), GADD45B (gene 4616); assay: LTEA_HepaRG_GADD45B: Life Technologies and Expression Analysis (LTEA) Assay for growth arrest and DNA damage 45 (GADD45B) using HepaRG (AID 2283461); conditions: mRNA level, 48 h; actives raise or lower the signal
In short: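 HepaRG, ~100,000 cells/well, 48 h plating; serum-free induction medium; cpd 100 uM top, half-log x8, 0.5% DMSO, duplicate, 48 h; lysis in RLT, RNA isolation, qRT-PCR; norm ACTB/GAPDH/POLR2A; bidirectional fit vs DMSO.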

[13] = read-out: ABC Transporter (ABCC3), ABCC3 (gene 8714); assay: LTEA_HepaRG_ABCC3: Life Technologies and Expression Analysis (LTEA) Assay for ABC Transporter (ABCC3) using HepaRG (AID 2283462); conditions: mRNA level, 48 h; actives raise or lower the signal
In short: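 Human HepaRG, 48 h dosing, 8-pt half-log series from 100 uM, 0.5% DMSO vehicle, duplicates. ABCC3 mRNA by TaqMan qRT-PCR, housekeeping-normalized; bidirectional curve fit vs DMSO.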

[14] = read-out: ABC Transporter (ABCB11), ABCB11 (gene 8647); assay: LTEA_HepaRG_ABCB11: Life Technologies and Expression Analysis (LTEA) Assay for ABC Transporter (ABCB11) using HepaRG (AID 2283463); conditions: mRNA level, 48 h; actives raise or lower the signal
In short: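 Differentiated human HepaRG cells in serum-free induction medium, dosed in duplicate for 48 h. Eight-point half-log series from 100 uM in 0.5% DMSO; ABCB11 mRNA by qRT-PCR, normalized to ACTB, GAPDH, POLR2A, fitted bidirectionally versus DMSO.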

[15] = read-out: ABC Transporter (ABCC2), ABCC2 (gene 1244); assay: LTEA_HepaRG_ABCC2: Life Technologies and Expression Analysis (LTEA) Assay for ABC Transporter (ABCC2) using HepaRG (AID 2283464); conditions: mRNA level, 48 h; actives raise or lower the signal
In short: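 HepaRG, 48 h post-plating; serum-free induction medium; cpd 8-pt, 100 uM top, half-log, 0.5% DMSO, duplicate, 48 h. Readout: ABCC2 mRNA by qRT-PCR, norm. ACTB/GAPDH/POLR2A. Bidirectional fit vs DMSO baseline.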

[16] = read-out: Broad substrate specificity ATP-binding cassette transporter ABCG2 (Homo sapiens) (UniProt Q9UNQ0); assay: LTEA_HepaRG_ABCG2: Life Technologies and Expression Analysis (LTEA) Assay for ABC Transporter (ABCG2) using HepaRG (AID 2283465); conditions: mRNA level, 48 h; actives raise or lower the signal
In short: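 Differentiated HepaRG cells were exposed for 48 h in serum-free induction medium to 8 half-log concentrations, top 100 uM, in 0.5% DMSO. ABCG2 mRNA was measured by qRT-PCR, normalized to ACTB, GAPDH and POLR2A, with bidirectional fitting versus DMSO.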

[17] = read-out: ATP-citrate lyase (ACLY), ACLY (gene 47); assay: LTEA_HepaRG_ACLY: Life Technologies and Expression Analysis (LTEA) Assay for ATP-citrate lyase (ACLY) using HepaRG (AID 2283466); conditions: mRNA level, 48 h; actives raise or lower the signal
In short: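 Differentiated HepaRG cells exposed 48 h in serum-free induction medium to eight half-log concentrations up to 100 uM in 0.5% DMSO, duplicates. Transcript measured by Fluidigm TaqMan qRT-PCR, normalized to ACTB, GAPDH, POLR2A; bidirectional fit versus DMSO.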

[18] = read-out: Fatty acid synthase (Homo sapiens) (UniProt P49327); assay: LTEA_HepaRG_FASN: Life Technologies and Expression Analysis (LTEA) Assay for Fatty Acid Synthase (FASN) using HepaRG (AID 2283448); conditions: mRNA level, 48 h; actives raise or lower the signal
In short: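 FASN expression changes, up or down relative to 0.5% DMSO, were measured by qRT-PCR in human HepaRG cells after 48 h treatment with chemicals at eight concentrations (half-log steps from 100 uM).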

[19] = CEETOX_H295R_TESTO: CeeTox H295R High-throughput Steroidogenesis Assay for Testosterone (TESTO) (AID 2283457); conditions: actives raise or lower the signal
In short: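 H295R, passage ≤10, 48 h dosing; media extracted with MTBE → HPLC-MS/MS for testosterone; 7-pt standard curve sets LLOQ/ULOQ; bidirectional fit vs DMSO; MTT viability same wells.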

[20] = read-out: Cytochrome P450 (CYP1A1), CYP1A1 (gene 1543); assay: LTEA_HepaRG_CYP1A1: Life Technologies and Expression Analysis (LTEA) Assay for Cytochrome P450 (CYP1A1) using HepaRG (AID 2283454); conditions: mRNA level, 48 h; actives raise or lower the signal
In short: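 HepaRG, 48 h post-plating switched to serum-free induction medium; 8-pt conc-response (top 100 uM, half-log, 0.5% DMSO), duplicates, 48 h. Lysis in RLT, TaqMan qRT-PCR for CYP1A1; gain or loss vs DMSO.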

Measured: AC50

Broad substrate specificity ATP-binding cassette transporter ABCG2 (Homo sapiens), sequence (Q9UNQ0 whole entry, looked up): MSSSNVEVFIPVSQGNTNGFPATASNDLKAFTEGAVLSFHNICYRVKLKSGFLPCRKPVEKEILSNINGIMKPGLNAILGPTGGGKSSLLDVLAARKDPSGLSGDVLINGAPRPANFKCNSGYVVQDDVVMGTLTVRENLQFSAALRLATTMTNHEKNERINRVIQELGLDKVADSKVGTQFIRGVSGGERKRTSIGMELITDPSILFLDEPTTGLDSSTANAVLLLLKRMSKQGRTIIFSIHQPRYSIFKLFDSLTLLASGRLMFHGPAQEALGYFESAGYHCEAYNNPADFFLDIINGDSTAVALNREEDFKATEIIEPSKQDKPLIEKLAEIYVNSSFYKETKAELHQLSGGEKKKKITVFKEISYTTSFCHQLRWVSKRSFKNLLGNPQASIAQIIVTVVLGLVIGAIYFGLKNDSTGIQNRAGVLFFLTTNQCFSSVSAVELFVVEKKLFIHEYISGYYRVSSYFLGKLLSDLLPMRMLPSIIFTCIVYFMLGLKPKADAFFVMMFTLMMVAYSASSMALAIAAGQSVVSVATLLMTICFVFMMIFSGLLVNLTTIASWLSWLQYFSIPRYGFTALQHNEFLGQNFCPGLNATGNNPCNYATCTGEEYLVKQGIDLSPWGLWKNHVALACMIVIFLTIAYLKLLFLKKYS
Fatty acid synthase (Homo sapiens), sequence (P49327 whole entry, looked up): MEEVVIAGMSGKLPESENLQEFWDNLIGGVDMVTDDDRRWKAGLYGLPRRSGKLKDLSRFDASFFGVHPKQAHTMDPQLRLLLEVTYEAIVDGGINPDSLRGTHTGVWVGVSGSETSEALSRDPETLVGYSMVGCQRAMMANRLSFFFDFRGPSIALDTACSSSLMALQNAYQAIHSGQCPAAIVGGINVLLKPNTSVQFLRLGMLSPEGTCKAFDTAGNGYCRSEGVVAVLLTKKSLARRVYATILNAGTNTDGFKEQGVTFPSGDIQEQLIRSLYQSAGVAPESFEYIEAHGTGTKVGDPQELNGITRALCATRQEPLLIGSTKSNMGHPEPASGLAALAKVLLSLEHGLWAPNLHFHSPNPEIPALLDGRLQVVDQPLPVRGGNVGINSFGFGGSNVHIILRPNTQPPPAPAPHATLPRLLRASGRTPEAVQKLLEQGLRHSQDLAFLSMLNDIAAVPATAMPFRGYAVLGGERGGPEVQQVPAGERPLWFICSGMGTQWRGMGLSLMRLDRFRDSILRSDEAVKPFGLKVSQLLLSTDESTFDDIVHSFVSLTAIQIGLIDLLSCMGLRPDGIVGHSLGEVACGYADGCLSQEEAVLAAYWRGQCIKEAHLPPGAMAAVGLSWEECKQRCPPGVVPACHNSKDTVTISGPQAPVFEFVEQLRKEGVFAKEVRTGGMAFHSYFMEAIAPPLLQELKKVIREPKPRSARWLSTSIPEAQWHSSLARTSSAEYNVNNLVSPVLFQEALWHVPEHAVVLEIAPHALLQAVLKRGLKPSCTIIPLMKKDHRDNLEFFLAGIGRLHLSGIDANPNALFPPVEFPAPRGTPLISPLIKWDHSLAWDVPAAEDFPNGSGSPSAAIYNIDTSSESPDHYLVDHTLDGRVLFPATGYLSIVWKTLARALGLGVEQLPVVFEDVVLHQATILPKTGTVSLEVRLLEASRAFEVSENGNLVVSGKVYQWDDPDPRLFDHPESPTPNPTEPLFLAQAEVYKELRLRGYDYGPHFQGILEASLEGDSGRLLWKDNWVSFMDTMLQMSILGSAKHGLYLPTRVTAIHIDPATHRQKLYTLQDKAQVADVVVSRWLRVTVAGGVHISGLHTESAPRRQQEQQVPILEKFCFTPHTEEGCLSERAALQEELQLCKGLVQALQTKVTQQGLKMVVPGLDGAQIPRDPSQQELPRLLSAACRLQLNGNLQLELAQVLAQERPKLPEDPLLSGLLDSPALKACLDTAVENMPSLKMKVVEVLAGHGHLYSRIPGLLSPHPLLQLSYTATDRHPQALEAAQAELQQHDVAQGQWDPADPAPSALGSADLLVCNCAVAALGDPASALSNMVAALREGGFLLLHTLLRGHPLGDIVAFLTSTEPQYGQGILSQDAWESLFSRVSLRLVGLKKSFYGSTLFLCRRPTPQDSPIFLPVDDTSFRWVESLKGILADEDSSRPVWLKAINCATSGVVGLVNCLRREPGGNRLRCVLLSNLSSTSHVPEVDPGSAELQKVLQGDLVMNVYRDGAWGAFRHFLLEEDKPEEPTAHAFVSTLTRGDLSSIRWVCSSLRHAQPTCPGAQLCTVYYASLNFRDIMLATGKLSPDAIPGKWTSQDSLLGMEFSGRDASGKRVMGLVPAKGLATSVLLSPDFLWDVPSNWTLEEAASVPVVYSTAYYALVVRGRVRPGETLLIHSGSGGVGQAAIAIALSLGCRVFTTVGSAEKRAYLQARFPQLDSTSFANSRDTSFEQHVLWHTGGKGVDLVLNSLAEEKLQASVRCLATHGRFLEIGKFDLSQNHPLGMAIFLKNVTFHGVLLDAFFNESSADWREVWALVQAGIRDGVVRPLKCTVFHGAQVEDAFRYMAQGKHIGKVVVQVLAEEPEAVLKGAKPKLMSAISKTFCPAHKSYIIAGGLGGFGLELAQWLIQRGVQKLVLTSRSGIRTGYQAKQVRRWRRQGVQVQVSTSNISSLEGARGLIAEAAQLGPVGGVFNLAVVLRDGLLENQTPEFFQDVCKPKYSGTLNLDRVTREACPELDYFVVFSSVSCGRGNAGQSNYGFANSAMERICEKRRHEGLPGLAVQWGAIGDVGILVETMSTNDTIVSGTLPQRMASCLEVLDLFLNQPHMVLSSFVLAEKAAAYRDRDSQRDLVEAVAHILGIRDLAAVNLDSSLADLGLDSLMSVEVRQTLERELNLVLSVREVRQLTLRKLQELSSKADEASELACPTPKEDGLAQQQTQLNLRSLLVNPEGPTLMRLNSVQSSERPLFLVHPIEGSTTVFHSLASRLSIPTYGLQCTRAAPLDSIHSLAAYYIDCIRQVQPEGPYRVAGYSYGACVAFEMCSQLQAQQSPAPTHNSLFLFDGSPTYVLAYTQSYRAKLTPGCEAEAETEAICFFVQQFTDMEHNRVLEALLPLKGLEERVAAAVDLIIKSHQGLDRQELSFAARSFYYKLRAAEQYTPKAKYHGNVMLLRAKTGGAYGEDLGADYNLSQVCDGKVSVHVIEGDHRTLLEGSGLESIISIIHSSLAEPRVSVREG

CCCOC(=O)c1ccc(O)cc1
not listed: [18] | [19] | [20]
inactive: all other assays above

O=C(O)c1ccccc1C(c1ccc(O)cc1)c1ccc(O)cc1
not listed: [2] | [20]
inactive: all other assays above

CCCCCCC(=O)O
not listed: [8] | [19] | [20]
inactive: all other assays above

CCCCCCCCCCCCCCCS(=O)(=O)Oc1ccccc1
active: [11] 13.3 µM | [15] 11.2 µM
not listed: [8] | [19] | [20]
inactive: all other assays above

O=C(O)Cc1cc(I)c(Oc2cc(I)c(O)c(I)c2)c(I)c1
inactive: [1] | [20] | [11]
active: [18] 60.2 µM | [3] 33.5 µM | [4] 33.5 µM | [5] 45.4 µM | [6] 58.1 µM | [7] 33.5 µM | [9] 50.2 µM | [10] 24.8 µM | [12] 55.4 µM | [13] 52.4 µM | [14] 19.9 µM | [15] 57.7 µM | [16] 51.7 µM | [17] 56.3 µM

COCC(C)OCC(C)O (stereo not drawn)
not listed: [8] | [19] | [20]
inactive: all other assays above

— PubChem BioAssay (EPA / NIEHS)
